HepG2 tox – HepG2 cytotoxicity, counter-screen for TGF-b inhibitors; HepG2 CAGA-GFP viability, ATP luminescence, 18 h; 0.76% of 410,000 active; Potency, µM (doses to about 46.1 µM), hits mostly cytotoxic
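HepG2 CAGA-GFP cells (1000/well, DMEM with 1% FBS) received compound, then TGF-beta at 500 pg/mL final, and were incubated 18 hours at 37 degrees C. Viability was read by CellTiter-Glo luminescence. Media-only wells were set as complete cell-killing and DMSO as no toxicity.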
DT40 TDP1 no CPT – qHTS for Inhibitors of human tyrosyl-DNA phosphodiesterase 1 (TDP1): qHTS in cells in absence of CPT | 15% of 420,000 active | Potency, µM (highest dose often 46.2 µM), most hits filed as inhibitors | DT40 Tdp1-/- hTDP1 cells, no CPT, ATP luminescence, 48 h; also: nearly all actives have a fitted effect of over 55% in size
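A cellular qHTS used chicken DT40 cells lacking endogenous Tdp1 but carrying stably transfected human TDP1. Compounds were applied without camptothecin, and cell growth kinetics were judged by ATP-dependent luminescence after ≥48 hr.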
TDP1 cell CPT – growth inhibition of DT40 Tdp1-/-;hTDP1 cells with camptothecin (screen for TDP1 inhibitors) | Potency, µM (top dose mostly 46.2 µM), most hits filed as inhibitors | chicken DT40 Tdp1-/-;hTDP1 cells + 20 nM CPT, ATP luminescence, 48 h | AID 686979 | 12% of 420,000 active; also: nearly all actives have a fitted effect of over 55% in size
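Chicken DT40 Tdp1-/- cells stably complemented with human TDP1 were seeded at 400 cells/well in medium containing 20 nM camptothecin, exposed to pin-transferred compounds, and grown at 37 °C for at least 48 hr. Viability was read as ATP luminescence.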
HT1080 IDH1KD tx – HT-1080 IDH1 knockdown cell toxicity (counter line). 2% of 360,000 active. HT-1080 IDH1 knockdown viability, ATP luminescence, 48 h. Potency, µM (highest dose often 46.1 µM), hits mostly cytotoxic. AID 686971
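% activity derives from luminescence (CellTiter-Glo), normalised to DMSO and no-cell wells. HT-1080-IDH1KD cells, 750/well, had 48 h compound exposure at 37 °C.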
HT1080NT lethal – kills 2HG-producing HT-1080-NT fibrosarcoma cells; HT-1080-NT fibrosarcoma viability, CellTiter-Glo ATP luminescence, 48 h; AID 686970; 1.6% of 360,000 active; Potency, µM (doses to about 46.1 µM), most hits filed as cytotoxic;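 also: NT is the 2HG producing partner of a matched IDH1 knockdown line; nearly all actives have a fitted effect of over 55% in size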
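Read-out is CellTiter-Glo luminescence after 10 minutes at room temperature, following 48 hours' compound treatment of HT-1080-NT cells (750 cells/well, RPMI, 5% FBS, 37 degrees C).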
TGFb SMAD3 inh – TGF-b pathway inhibition. Potency, µM (titrated, usually from 46.1 µM), hits mostly inhibitors. 1.2% of 410,000 active. HepG2 CAGA-GFP TGF-b/SMAD3 reporter, GFP fluorescence, 18 h; TGF-beta stimulated, 500 pg/mL final; also: nearly all actives have a fitted effect of over 65% in size
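Smad-responsive CAGA-GFP expression was quantified in HEPG2 cells exposed to compounds and 500 pg/mL final TGF-beta for 18 h at 37 degrees C; unstimulated wells defined full inhibition.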
Large screens that a line does not name were inactive. Only some compounds are listed: those with a hit (about 17% of all), similar ones and a draw of the others. Calls follow the shape of the dose curve; as a rule, active = well fitted curve in the direction sought with a large enough effect; inconclusive = small, poorly fitted or top-dose-only effect, or another doubt; inactive = no such curve, though single readings can be large; an effect the other way counts as inactive or inconclusive.

COCCCNc1oc(/C=C/c2ccccc2)nc1C#N	none
CC(=O)c1cn(N2CCCCC2)c(=O)[nH]c1=O	none
COc1ccc(C(c2nnnn2C(C)(C)C)N2CCN(c3nc4ccccc4s3)CC2)cc1 (centres undefined)	none
CN1CCOC(=O)/C1=N/Nc1cc(Cl)ccc1Cl	HT1080 IDH1KD tx 21µM, HT1080NT lethal inconclusive
O=C(CSc1nnc(Cc2cccs2)n1Cc1ccco1)Nc1cc(Cl)cc(Cl)c1	DT40 TDP1 no CPT inconclusive, TDP1 cell CPT 26µM, TGFb SMAD3 inh inconclusive
CC(=O)N(Cc1ccc(F)cc1)C1=C(NCCc2ccccc2)C(=O)c2ccccc2C1=O	HepG2 tox 3.98µM, DT40 TDP1 no CPT 1.84µM, TDP1 cell CPT 1.84µM, HT1080 IDH1KD tx 5.17µM, HT1080NT lethal 5.8µM, TGFb SMAD3 inh inconclusive
C=C(C)CNC(=S)N/N=C/c1c(F)cccc1F	DT40 TDP1 no CPT 16µM, TDP1 cell CPT inconclusive
CC1(C(=O)NS(=O)(=O)C2CC2)CCCN(C(=O)c2ccc3ccccc3c2)C1 (centres undefined)	DT40 TDP1 no CPT 0.26µM, TDP1 cell CPT 0.52µM
CCN(CC(=O)Nc1cccc(F)c1)CC(=O)Nc1ccccc1OC	none
CC1(C)NC(=O)N(CCOCCOc2c(Cl)cc(Cl)cc2Cl)C1=O	DT40 TDP1 no CPT inconclusive, TDP1 cell CPT inconclusive
C=CCOC(=O)C1=C(C)NC(SCC(=O)Nc2nccs2)=C(C#N)C1c1ccc(Cl)cc1 (centres undefined)	DT40 TDP1 no CPT 31.6µM, TDP1 cell CPT 22.4µM, HT1080 IDH1KD tx inconclusive, HT1080NT lethal inconclusive, TGFb SMAD3 inh inconclusive
CCCCNC(=S)N/N=C/C1=CCC2CC1C2(C)C (centres undefined)	DT40 TDP1 no CPT 18µM, TDP1 cell CPT inconclusive, TGFb SMAD3 inh 11µM
CCOC(=O)C1CCCN(C(=O)CC(C)c2ccccc2)C1 (centres undefined)	none
O=S(=O)(N/N=C/c1ccccc1F)c1ccccc1	DT40 TDP1 no CPT 23.1µM, TDP1 cell CPT 18.4µM
Cc1cc(C)cc(NC(=S)N(CCN(C)C)Cc2cccs2)c1	none
Cc1ccc(C2CC2/C(=N/O)c2ccc(F)cc2)cc1 (centres undefined)	HT1080NT lethal inconclusive
CC1(C(=O)NCc2cccnc2)CCN1C(=O)Cc1cccs1 (centres undefined)	none
Cc1ncc2c(c1CNS(=O)(=O)c1cccs1)CCN(C(=O)/C=C/c1cc(F)cc(F)c1)C2	DT40 TDP1 no CPT 23µM (no result: HepG2 tox, HT1080 IDH1KD tx, HT1080NT lethal, TGFb SMAD3 inh)
CCOC(=O)N1CCC(NC(=O)CCC(=O)N2CCOc3ccc(Cl)cc32)CC1	DT40 TDP1 no CPT inconclusive
CC1CCn2c(nc3cc(C(=O)NCCc4ccccc4)ccc32)C1 (centres undefined)	DT40 TDP1 no CPT inconclusive (no result: HT1080 IDH1KD tx, HT1080NT lethal)
O=C(NCCCc1nc2ccccc2n1Cc1cccc(Cl)c1)c1ccco1	DT40 TDP1 no CPT 23µM, TDP1 cell CPT 16µM (no result: HT1080 IDH1KD tx, HT1080NT lethal)
CCc1ccc(N2C(=O)C(Cl)=C(N3CCOCC3)C2=O)cc1	TDP1 cell CPT inconclusive
O=[N+]([O-])c1cccc(S(=O)(=O)NCC2CC3CCC2C3)c1 (centres undefined)	DT40 TDP1 no CPT inconclusive
O=C(CSc1nc2cc(S(=O)(=O)N3CCOCC3)ccc2o1)Nc1c(F)cccc1F	DT40 TDP1 no CPT 21µM, TDP1 cell CPT 21µM
